Most compounds without a hit are left out; they make up all but 1.6% or so of the library.
eIF4E 4G PPI: blocks eIF4E binding to eIF4G | inhibition, % at 21.7 µM | AID 782 | hit rate 0.37% among 220,000 | TR-FRET eIF4E-eIF4GI(517-606) binding, 2 h | P63073+Q04637;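 active means inhibition above about 30%, limit read from the data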;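 further: 0% = full FRET control wells and 100% = background wells lacking eIF4GI fragment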
PERK inh: blocks human PERK kinase; AID 1416; Q9NZJ5; hit rate 0.17% among 220,000; CHO PERK-DD fusion, SEAP luminescence translation reporter; inhibition, % at 5.6 µM;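 active means inhibition above the mean inhibition of all tested compounds plus 3 SD, set separately per screening campaign, cut at about 2.9% in these data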;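 further: PERK kinase domain activated by AP20187 dimerizer at 100 nM; 0% = DMSO with dimerizer and 100% = rapamycin at 8.4 µM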
Target sequence (Q9NZJ5 whole entry, looked up, the tested form may be a part): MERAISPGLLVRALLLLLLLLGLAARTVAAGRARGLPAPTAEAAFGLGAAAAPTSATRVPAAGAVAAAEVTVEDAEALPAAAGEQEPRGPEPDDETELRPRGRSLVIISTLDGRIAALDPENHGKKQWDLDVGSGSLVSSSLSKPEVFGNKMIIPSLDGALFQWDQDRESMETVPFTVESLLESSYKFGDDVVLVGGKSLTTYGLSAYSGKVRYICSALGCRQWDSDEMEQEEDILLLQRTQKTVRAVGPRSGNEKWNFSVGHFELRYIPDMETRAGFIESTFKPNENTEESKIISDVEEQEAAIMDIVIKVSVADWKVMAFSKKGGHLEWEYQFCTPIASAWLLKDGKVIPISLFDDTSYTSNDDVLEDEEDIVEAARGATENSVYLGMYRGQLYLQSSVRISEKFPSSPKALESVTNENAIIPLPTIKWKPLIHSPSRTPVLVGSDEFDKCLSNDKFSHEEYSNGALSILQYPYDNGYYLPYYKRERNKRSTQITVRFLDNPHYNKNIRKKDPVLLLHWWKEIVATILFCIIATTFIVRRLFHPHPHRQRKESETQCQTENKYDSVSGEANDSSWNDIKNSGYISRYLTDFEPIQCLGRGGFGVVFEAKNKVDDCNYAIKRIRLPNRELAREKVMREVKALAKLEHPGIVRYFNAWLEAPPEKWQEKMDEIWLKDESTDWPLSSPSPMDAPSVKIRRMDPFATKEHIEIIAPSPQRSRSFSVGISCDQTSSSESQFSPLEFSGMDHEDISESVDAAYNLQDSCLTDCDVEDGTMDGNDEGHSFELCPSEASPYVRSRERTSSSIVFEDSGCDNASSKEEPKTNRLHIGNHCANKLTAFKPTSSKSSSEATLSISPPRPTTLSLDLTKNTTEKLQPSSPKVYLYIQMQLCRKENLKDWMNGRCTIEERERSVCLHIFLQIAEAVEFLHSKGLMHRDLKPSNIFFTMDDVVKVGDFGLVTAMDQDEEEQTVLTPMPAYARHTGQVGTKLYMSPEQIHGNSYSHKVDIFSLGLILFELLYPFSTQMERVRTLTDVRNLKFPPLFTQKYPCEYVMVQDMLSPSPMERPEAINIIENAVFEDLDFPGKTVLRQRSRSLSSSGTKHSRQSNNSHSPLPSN
PABP polyA inh: blocks human PABP binding to poly(A) RNA. P11940. fluorescence polarization. calls only at 35 µM. hit rate 1% among 290,000. AID 2014;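 further: calls also rest on retests at 20 µM and on dose response follow-up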
eIF4H inh: inhibitors of RNA binding by human eIF4H | inhibition, % at 35 µM | eIF4H fluorescence polarization binding assay | Q15056 | hit rate 0.94% among 290,000;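 further: calls also rest on retests at 20 µM and on dose response follow-up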
MLLE-PAM2 inh: inhibitors of microRNA-mediated deadenylation, human PABP1 MLLE binding; GST-MLLE / FITC-PAM2 fluorescence polarization; inhibition, % at 20 µM; hit rate 0.36% among 360,000; AID 588489; in the data active means inhibition above about 35%, passing the limit was not always enough;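 further: plate controls were DMSO wells with GST-MLLE for no effect and wells lacking GST-MLLE protein for full effect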
The depositor's hits bear a star; i = inactive; ? = inconclusive; / = not tested or not shown; + = active, no number; [ ] = dose if it differs, or a comment. Unless noted, how the calls were made is not given here.

SMILES	eIF4E 4G PPI	PERK inh	PABP polyA inh	eIF4H inh	MLLE-PAM2 inh
CC1=NN(c2ccccc2)C(=O)/C1=C\C=C\c1ccccc1	0.7	0.1	i	1.5	15.7
Nc1ccccc1Oc1ncc(C(F)(F)F)cc1Cl	1.6	2.9*	i	-3.5	3.8
COc1ccccc1C1CC(c2cccs2)=Nc2ccccc2S1 (centres undefined)	4.0	-0.4	i	3.0	45.6*
Cc1cccc(C(=O)OCC(=O)Nc2c(C)n(C)n(-c3ccccc3)c2=O)c1O	/	/	/	/	-7.0
CCCCC(O)(CCCC)C(=O)N/N=C(\C)c1ccc(Cl)cc1	0.0	-0.5	+	84.4*	-3.6
CCOCCCn1c(=N)c(S(=O)(=O)c2ccc(C)cc2)cc2c(=O)n3cc(C)ccc3nc21	/	/	i	?	40.4*
Nc1nc(NCCCN2CCOCC2)nc(Nc2ccccc2F)c1[N+](=O)[O-]	0.8	-1.9	i	-10.9	5.3
O=C1C(Cl)=C(NC2CCCCC2)C(=O)N1Cc1ccccc1	-1.2	0.3	i	-1.3	-15.0
COc1ccc(C(C(=O)NC(C)(C)C)N(CCC(C)C)C(=O)CCC(=O)Nc2cc(C)on2)cc1 (centres undefined)	/	/	i	-1.9	-17.2
C/C(=N/N1CCN(Cc2cccc3ccccc23)CC1)c1ccco1	9.8	1.3	i	0.2	-0.7
O=C1/C(=C/c2ccco2)Cc2ccccc21	2.5	0.9	+	80.4*	-1.1
Cn1nc(OC(=O)Nc2ccc(F)cc2)cc1C(F)(F)F	-2.5	1.1	i	-1.8	-15.5
S=c1nc(-c2ccc(Br)cc2)[nH]c2ccccc12	1.4	3.0*	i	-0.3	25.0
O=[N+]([O-])c1ccc(CSc2nc3ccccc3[nH]2)cc1	-2.5	0.0	+	-4.7	-74.1
O=C(CN(Cc1ccc(F)cc1)C(=O)CCC(=O)Nc1nccs1)NCc1ccc(F)cc1	/	/	i	8.8	0.1
NS(=O)(=O)c1ccc(-c2ccc(/C=N/Nc3ccc(C(=O)O)cc3)o2)cc1	0.0	3.0*	i	56.4*	-39.9
CC1C/C(=C/c2cccn2C)C(=O)/C(=C/c2cccn2C)C1 (centres undefined)	-2.8	-0.1	+	58.4*	159.9
O=C(NC1CCCC1)c1cnc2n(c1=O)CCS2	95.2*[fluorescence artefact?]	-1.0	i	-7.8	0.6
C[C@H]1CN([C@@H](C)CO)C(=O)CCCn2nncc2CO[C@H]1CN(C)S(=O)(=O)c1ccc(Oc2ccccc2)nc1	/	/	/	/	10.7
COc1ccc(NC(=O)c2ccc(-c3ccc([N+](=O)[O-])cc3)o2)cc1OC	-6.4	0.7	i	-12.8	10.3
CC(NS(=O)(=O)c1ccc2c(c1)c(=O)n(C)c(=O)n2C)C(=O)NC1CCCCC1 (centres undefined)	/	/	i	5.3	10.7
CCc1cc(=O)oc2cc(C)c(CN3CCCCC3)c(O)c12	-3.8	-0.5	+	69.7*	34.4
O=C(O)c1cc(S(=O)(=O)O)cc(Nc2c3ccccc3nc3ccccc23)c1O	/	/	+	98.4*	6.8
CN(Cc1ccccc1)S(=O)(=O)c1ccc(NC(=S)NC(=O)C2CCCCC2)cc1	1.2	0.1	i	-17.7	20.5
Cc1ccc(S(=O)(=O)c2cc3c(=O)n4ccccc4nc3n(Cc3ccco3)c2=N)cc1C	9.3	0.1	+	67.4*	/
SMILES	eIF4E 4G PPI	PERK inh	PABP polyA inh	eIF4H inh	MLLE-PAM2 inh
CCCCC1=NN2CCS(=O)(=O)N=C2S1	-3.7	1.8	i	8.5	12.1
Clc1ccc(/C=N/Nc2ncnc3nc[nH]c23)cc1	66.0*	-0.3	i	-8.9	8.0
Cc1cc(C(=O)C(C(c2ccccc2)N2CCOCC2)N2CCOCC2)ccc1Cl (centres undefined)	/	/	/	/	-4.1
Fc1ccc(CN2CC[C@H]3C=CCc4cccc(c43)C2)cc1	/	/	/	/	47.0*
CCN1C/C(=C\c2cccc(C)c2)c2nc3ccccc3c(C(=O)O)c2C1	-5.5	1.1	+	?	/
O=C(CSc1nnc2c3ccccc3c3ccccc3c2n1)Nc1ccccc1F	-2.1	0.2	i	85.3*	-9.9
O=C(CSc1nc2c(sc3ccccc32)c(=O)n1CCc1ccccc1)NCc1ccco1	-5.6	-0.3	i	11.6	-14.2
CCn1c(C)nc2cc(S(=O)(=O)Nc3ccc(C)cc3)ccc21	0.2	1.1	+	7.9	-139.3
C=CCN1C(=O)C2C(C(=O)NC3CCCC3)C3C=CC2(O3)C1C(=O)NC1CCCC1 (centres undefined)	/	/	i	1.6	-4.8
O=[N+]([O-])c1cc2c(cc1/C=N/n1c(-c3ccccc3)n[nH]c1=S)OCO2	22.1	1.8	i	58.6*	-5.4
Cc1cc(OC(C)C(=O)NC(Cc2c[nH]c3ccc(O)cc23)C(=O)O)c2c(C)cc(=O)oc2c1 (centres undefined)	/	/	i	55.8	6.9
O=C(O)c1cccc(NC(=S)NC(=O)c2ccncc2)c1	-1.0	0.2	i	-4.9	44.2*
Oc1ccc(C2Nc3cccc4cccc(c34)N2)c(O)c1	23.0	0.9	+	89.0*	7.0
CCC1(C)Cc2c(sc3[nH]c(=O)[nH]c(=O)c23)CS1 (centres undefined)	-6.8	1.5	+	66.5*	32.3
COc1ccc2cc(C(c3nnnn3C3CCCC3)N3CCc4ccccc4C3)c(=O)[nH]c2c1 (centres undefined)	-21.2	-0.2	i	1.6	40.8*
CC1(C(=O)O)CCCN(C(=O)c2cccnc2Oc2ccccc2)C1 (centres undefined)	/	/	/	/	-0.9
CSCCC(NC(N)=O)C(=O)Nc1ccc2ccccc2c1 (centres undefined)	2.2	-0.1	i	-2.5	-7.2
COC(=O)c1sc(=S)n(-c2ccccc2OC)c1N	4.3	1.1	i	-8.3	10.7
Cc1ccc(OCC(=O)NC(=S)Nc2cccc(NC(=O)c3ccc(Cl)cc3Cl)c2)cc1	-3.2	0.8	i	5.4	15.7
CN(c1ccccc1)c1nccc(=O)[nH]1	/	/	/	/	31.9
COc1ccccc1OCCC(=O)O	0.9	0.6	+	+	-4.1
Cc1ccc(-n2c(C)cc3c2CCCC3=O)cc1	-1.1	0.6	i	20.3	41.6*
Cc1cc(C)c(OCC(=O)Nc2cc(C(=O)O)cc(C(=O)O)c2)cc1C	-1.2	1.9	i	1.7	7.9
Cc1oc(C(=O)O)cc1COc1cccc2cccnc12	11.3	1.1	i	92.1*	1.7
CCN(CC)CCN1C(=O)C(=O)/C(=C(/O)c2ccc(Cl)cc2)C1c1ccncc1 (centres undefined)	1.3	1.2	i	6.7	2.0
CC(=O)[C@@H]1[C@@H]2C(=O)N(C3CCCCC3)C(=O)[C@@H]2C2c3ccccc3C=CN21 (some centres undefined)	1.0	-0.3	i	18.1	/
COc1cc(NC(=O)CSc2ncnc3sc4c(c23)CCC(C)C4)c(C(=O)O)cc1OC (centres undefined)	/	/	i	-7.5	23.6
Cc1ccnc(NC(=O)C(C)n2cc([N+](=O)[O-])cn2)c1 (centres undefined)	1.7	0.7	i	39.9	13.4
CCN(CC(=O)Nc1c(F)cccc1F)C(=O)CNC(=O)c1ccc2c(c1)OCO2	/	/	+	42.0	6.0
CCOc1ccccc1NC(=O)C1=C(C)NC(=S)NC1c1cccs1 (centres undefined)	-3.6	-1.0	+	-1.9	-120.9

Screening results (PubChem)
